# Assay outcomes (PubChem BioAssay)
# Most compounds without a hit are left out; they make up all but 3.9% or so of the library.
# HT1080 IDH1KD tx – kills HT-1080 cells with IDH1 knockdown | HT-1080 IDH1 knockdown viability, ATP luminescence, 48 h | AID 686971 | 360,000 compounds, 2% hits | Potency, µM (titrated, usually from 46.1 µM), hits mostly cytotoxic
#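 % activity derives from luminescence (CellTiter-Glo), normalised to DMSO and no-cell wells. HT-1080-IDH1KD cells, 750/well, had 48 h compound exposure at 37 °C.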
# S2 tox – cell viability loss in ATXN counter-screen. AID 651635. Potency, µM (doses to about 56.7 µM), most hits filed as cytotoxic. 400,000 compounds, 0.49% hits. S2 cells (HEK-293 line with an ATXN2-luciferase reporter) viability, CellTiter-Fluor protease fluorescence, 24 h; also: nearly all actives have a fitted effect of over 40% in size
# HT1080-NT tox – kills 2HG-producing HT-1080-NT fibrosarcoma cells; 360,000 compounds, 1.6% hits; Potency, µM (highest dose often 46.1 µM), actives largely listed as cytotoxic; HT-1080-NT fibrosarcoma viability, CellTiter-Glo ATP luminescence, 48 h; AID 686970;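 also: NT is the 2HG producing partner of a matched IDH1 knockdown line; nearly all actives have a fitted effect of over 55% in size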
#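 750 cells/well, RPMI + 5% FBS; 2 h settle, compound pin-transfer, 48 h at 37 degrees C. CellTiter-Glo 10 min RT, luminescence. Normalized to DMSO and media-only wells.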
# HepG2 viability – kills HepG2 cells in TGF-b inhibitor counter-screen. Potency, µM (highest dose often 46.1 µM), usual class: cytotoxic. 410,000 compounds, 0.76% hits. HepG2 CAGA-GFP viability, ATP luminescence, 18 h. AID 588856
#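 HepG2 CAGA-GFP cells (1000/well, DMEM with 1% FBS) received compound, then TGF-beta at 500 pg/mL final, and were incubated 18 hours at 37 degrees C. Viability was read by CellTiter-Glo luminescence. Media-only wells were set as complete cell-killing and DMSO as no toxicity.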
# TGFb inhibitor – blocks TGF-b signaling | HepG2 CAGA-GFP TGF-b/SMAD3 reporter, GFP fluorescence, 18 h; TGF-beta stimulated, 500 pg/mL final | Potency, µM (highest dose often 46.1 µM), hits mostly inhibitors | 410,000 compounds, 1.2% hits | AID 588855; also: nearly all actives have a fitted effect of over 65% in size
#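 Inhibition was scored as loss of TGF-beta-induced (500 pg/mL final, 18 hours, 37 degrees C) GFP in HEPG2 cells carrying a CAGA-GFP reporter, in DMEM with 1% FBS. Well GFP was summed per cell; Activity was normalised to unstimulated and stimulated DMSO wells, then concentration-response fitting.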
# ATXN2 expr inh – inhibitors of ATXN2 expression | HEK-293 ATXN2-luciferase reporter, luminescence, 24 h | Potency, µM (doses to about 57 µM), actives largely listed as inhibitors | 360,000 compounds, 0.72% hits; also: nearly all actives have a fitted effect of over 55% in size
#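 ATXN2-luciferase reporter cells (luciferase flanked by upstream and downstream ATXN2 gene portions) were treated 24 h at 37 °C with compounds at up to 57 uM. SteadyGlo luminescence gave expression; GF-AFC fluorescence gave viability.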
# A number is an active result; i = inactive; ? = inconclusive; nt = no result shown; [ ] = remark or other dose. Calls follow the shape of the dose curve; as a rule, active = well fitted curve in the direction sought with a large enough effect; inconclusive = small, poorly fitted or top-dose-only effect, or another doubt; inactive = no such curve, though single readings can be large; an effect the other way counts as inactive or inconclusive.
SMILES,HT1080 IDH1KD tx,S2 tox,HT1080-NT tox,HepG2 viability,TGFb inhibitor,ATXN2 expr inh
COc1cccc(NC(=O)N2CCCC2)c1,i,i,i,i,i,nt
O=C(O)c1cc(Nc2cc(Cl)c3nonc3c2[N+](=O)[O-])ccc1O,i,11µM,i,i,i,nt
COc1cccc(-c2cnc(C(O)c3cccc(CN4CCCCC4)c3)[nH]2)c1 (configuration not stated),i,i,i,i,i,i
Cc1ccccc1NS(=O)(=O)c1ccc2[nH]cc(C(=O)NC(C)c3ccccc3)c(=O)c2c1 (configuration not stated),nt,nt,nt,i,?,nt
CCC(=O)c1cn(CC(=O)Nc2c(C)cccc2C)c2ccccc12,i,i,i,i,i,i
COc1ccccc1OCc1ccc(C(=O)Nc2ccc(C)c(C)c2)o1,nt,nt,nt,i,i,nt
O=C(Nc1ccc(S(=O)(=O)NC2=NCCCCC2)cc1)c1ccc(Cl)c([N+](=O)[O-])c1,i,i,?,i,i,i
Nc1[nH]nc2nc(N3CCCC3)nc(-c3ccccc3)c12,i,i,i,i,i,i
COc1cc(CN2CCC3(CCC(CNC(=O)c4cc(C)nn4C)O3)CC2)ccc1F (configuration not stated),nt,i,nt,nt,nt,nt
COc1cccc(/C=N/Nc2nnc3c(n2)[nH]c2ccccc23)c1OC,i,i,i,i,i,i
CCOC(=O)c1c(-c2ccccc2)oc2ccc(NS(=O)(=O)c3cc(C)c(C)cc3C)cc12,nt,i,nt,i,?,i
CCC(C(=O)NC1CCCCC1)n1c(SCc2cccc(C)c2)nc2ccncc21 (configuration not stated),i,?,i,i,12.6µM,i
O=C(NC(=S)Nc1cccc([N+](=O)[O-])c1)C1CCCC1,i,i,i,i,i,i
CC1(C)CC(N2CCCC2)=CC(=[N+]2CCCCCC2)C1,12µM,i,?,i,i,?
CC1=CC(C)(C)Nc2ccc(C)cc21,i,i,i,i,i,i
COc1cc(C(=O)N/N=C/c2ccsc2C)cc(OC)c1OC,0.58µM,i,0.92µM,i,i,i
Cc1ccc([N+](=O)[O-])c(OCCN2CCC(Cc3ccccc3)CC2)c1,16.4µM,i,20.6µM,i,i,i
O=C(NC1CC1)C1CCN(Cc2cnn(-c3ccccc3)c2-n2cccc2)CC1,i,nt,i,22.4µM,i,nt
COc1cc(-c2ccc(Cl)cn2)cc2c1OCCN(S(=O)(=O)C[C@]13CC[C@H](CC1=O)C3(C)C)C2,nt,i,nt,nt,nt,nt
O=C(NNC1=C(C(=O)C(F)(F)F)CCC1)c1cccc(Cl)c1,23µM,?,?,10µM,?,?
O=S(=O)(/N=C(/Sc1ccccc1)c1ccccc1)c1ccc(Cl)cc1,nt,nt,nt,i,i,nt
CCN(C(=O)c1c(C)oc2ncnc(N3CCCCC3)c12)c1cc(C)ccc1C,nt,i,nt,i,i,i
Cc1oc(-c2ccccc2NC(=O)c2ccccn2)nc1CNC(=O)c1cccc(C#CC(C)(C)O)c1,nt,i,nt,nt,nt,nt
Cc1ccc(SCC(=O)OCC(=O)N(CC(C)C)c2c(N)n(Cc3ccccc3)c(=O)[nH]c2=O)c(C)c1,23.1µM,i,?,i,i,i
N#CCCN(Cc1cccnc1)S(=O)(=O)c1ccc2ccccc2c1,i,?,i,10µM,i,i
SMILES,HT1080 IDH1KD tx,S2 tox,HT1080-NT tox,HepG2 viability,TGFb inhibitor,ATXN2 expr inh
O=C1CCCC2=C1C(c1ccc(Cl)cc1)N=C(Nc1nc3ccccc3o1)N2 (configuration not stated),nt,nt,nt,i,i,nt
CCOC(=O)c1ccc(NC(=O)Nc2c[nH]c(=O)[nH]c2=O)cc1,nt,i,nt,3.2µM,i,i
COc1ccc(S(=O)(=O)N2CCC(c3nnc(-c4ccccc4C)o3)CC2)c(OC)c1,nt,7.9µM,nt,i,?,3.5µM
O=C(Nc1ccc2oc(-c3cccnc3)nc2c1)c1ccc(-c2cccc(OC(F)(F)F)c2)o1,nt,nt,nt,i,i,nt
Cc1ccc(C(=O)c2cn(Cc3cccc(Cl)c3)c3nc(C)ccc3c2=O)cc1,nt,i,nt,i,i,?
CCCCC(=O)/C=C/n1c(=S)oc2ccccc21,3.7µM,?,10µM,i,5µM,?
O=C1c2ccccc2C(=O)N1CC1CCCO1 (configuration not stated),i,i,i,3.5µM,i,i
CCOC(=O)C1CCCCN1C(=O)c1ccc(-n2cc(NC(=O)c3cccnc3)cn2)cc1 (configuration not stated),nt,i,nt,nt,nt,nt
O=C(NCc1ccccn1)c1cc(-c2ccc(Cl)cc2)oc1C(F)(F)F,i,?,i,i,11µM,i
O=C(NCCN1C(=O)S/C(=C\c2ccccc2F)C1=O)C1=COCCO1,12µM,?,?,i,i,i
CC(C)N1CCN(CCCc2ccccc2)CC1CCO (configuration not stated),i,i,i,i,i,i
CC(C)C1=CC(=Nc2ccc(S(N)(=O)=O)cc2)C=C(C(C)C)C1=O,i,i,i,11.2µM,?,i
Cc1ccc(/C=C2\SC(=S)N(CCCC(=O)Nc3ccc(O)cc3)C2=O)cc1,i,i,i,i,i,10µM
Cc1cccc(C)c1OCC(O)CN1CCN(c2ccccn2)CC1 (configuration not stated),i,i,i,i,?,i
COCCN1CCC(CNCc2cn[nH]c2-c2ccc(C)c(C)c2)C1 (configuration not stated),i,i,i,i,i,i
CCOC(=O)c1cnc2ccc(OCC)cc2c1N1CCN(c2ccccc2F)CC1,nt,?,nt,i,11µM,i
N=c1c2c(-c3ccccc3)c(-c3ccccc3)n(Cc3ccco3)c2ncn1CCCN1CCOCC1,13µM,i,?,i,?,i
CNC(=O)Cn1c(=O)c2cccn2c2ccc(F)cc21,nt,nt,nt,i,i,nt
Cc1ccc(OCc2ccc(-c3nc(C#N)c(NCc4cccnc4)o3)o2)cc1,nt,?,nt,i,i,?
Cc1cc(C)c2sc(N(CCCN(C)C)C(=O)c3ccc(Br)s3)nc2c1,?,11.2µM,23.1µM,i,?,8.91µM
CC(c1ccccc1)N1CCn2c(nc3cc(NC(=O)NC4CCCCC4)ccc32)C1 (configuration not stated),?,i,15.8µM,i,i,i
S=C(Nc1ccc(Cl)c(Cl)c1)NC1CCCCC1,?,i,10µM,i,?,?
COc1cc(N)c(N)cc1OC,nt,nt,nt,i,i,nt
CC(C)(C)c1ccc(C(=O)C[n+]2ccc(Cl)c3ccc(Cl)cc32)cc1,nt,nt,nt,i,?,nt
